High-throughput results: PubChem, National Center for Advancing Translational Sciences (NCATS)
Sampled rows, rich in hits. Any-hit rate of the full collection: about 17%.
HepG2 viability: qHTS for Inhibitors of TGF-b: Cytotox Counterscreen; HepG2 CAGA-GFP viability, ATP luminescence, 18 h; Potency, µM (series often up to 46.1 µM), without a hit: at the highest dose activity change, negative = cytotoxicity, actives largely listed as cytotoxic; 0.76% of 410,000 active; AID 588856, 2011
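HepG2 CAGA-GFP cells (1000/well, DMEM with 1% FBS) received compound, then TGF-beta at 500 pg/mL final, and were incubated 18 hours at 37 degrees C. Viability was read by CellTiter-Glo luminescence. Media-only wells were set as complete cell-killing and DMSO as no toxicity.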
DT40 TDP1 no CPT: qHTS for Inhibitors of human tyrosyl-DNA phosphodiesterase 1 (TDP1): qHTS in cells in absence of CPT. Potency, µM (titrated, usually from 46.2 µM), for inactives: at the top dose activity change, negative = growth inhibition, actives largely listed as inhibitors. DT40 Tdp1-/- hTDP1 cells, no CPT, ATP luminescence, 48 h. 15% of 420,000 active. AID 686978, 2013; note: % is set by controls: 0 for no effect and ±100 for the full control effect; nearly all actives have a fitted effect of over 55% in size
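A cellular qHTS used chicken DT40 cells lacking endogenous Tdp1 but carrying stably transfected human TDP1. Compounds were applied without camptothecin, and cell growth kinetics were judged by ATP-dependent luminescence after ≥48 hr.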
TGFb inhibitor: qHTS for Inhibitors of TGF-b; HepG2 CAGA-GFP TGF-b/SMAD3 reporter, GFP fluorescence, 18 h; TGF-beta stimulated, 500 pg/mL final; Potency, µM (doses to about 46.1 µM), inactives show at the highest dose activity, negative = inhibition, actives largely listed as inhibitors; 1.2% of 410,000 active; AID 588855, 2011; note: % is set by controls: 0 for no effect and ±100 for the full control effect; nearly all actives have a fitted effect of over 65% in size
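Cell-based qHTS in HEPG2 carrying a CAGA-GFP Smad reporter; compounds added before 500 pg/mL final TGF-beta, 18 h incubation at 37 degrees C, GFP fluorescence quantified per cell by imaging cytometry.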
DT40 TDP1 CPT: qHTS for Inhibitors of human tyrosyl-DNA phosphodiesterase 1 (TDP1): qHTS in cells in presence of CPT; chicken DT40 Tdp1-/-;hTDP1 cells + 20 nM CPT, ATP luminescence, 48 h; Potency, µM (series often up to 46.2 µM), inactives show top-dose activity change, negative = growth inhibition, actives largely listed as inhibitors; 12% of 420,000 active; AID 686979, 2013; note: % is set by controls: 0 for no effect and ±100 for the full control effect; nearly all actives have a fitted effect of over 55% in size
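Chicken DT40 Tdp1-/- cells complemented with human TDP1, 400 cells/well, exposed to compounds plus 20 nM camptothecin for at least 48 h at 37 C; viability read as ATP content by CellTiter-Glo luminescence.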
S2 tox: Viability Counterscreen for Primary qHTS for Inhibitors of ATXN expression; S2 cells (HEK-293 line with an ATXN2-luciferase reporter) viability, CellTiter-Fluor protease fluorescence, 24 h; Potency, µM (titrated, usually from 56.7 µM), usual class: cytotoxic; 0.49% of 400,000 active; AID 651635, 2014; note: nearly all actives have a fitted effect of over 40% in size
ATXN2 expr inh: Primary qHTS for Inhibitors of ATXN expression | HEK-293 ATXN2-luciferase reporter, luminescence, 24 h | Potency, µM (doses to about 57 µM), for inactives: top-dose activity change, negative = inhibition, most hits filed as inhibitors | 0.72% of 360,000 active; note: % is set by controls: 0 for no effect and ±100 for the full control effect; nearly all actives have a fitted effect of over 55% in size
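ATXN2-luciferase reporter cells (luciferase flanked by upstream and downstream ATXN2 gene portions) were treated 24 h at 37 °C with compounds at up to 57 uM. SteadyGlo luminescence gave expression; GF-AFC fluorescence gave viability.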
* marks the source's active call; other numbers are inactive results; i = inactive; ? = inconclusive; / = no result shown; [ ] = dose if it differs, or a comment. Calls come from the whole dose curve; as a rule, active = well fitted curve in the direction sought with a large enough effect; inconclusive = small, poorly fitted or top-dose-only effect, or another doubt; inactive = no such curve, though single readings can be large; an effect the other way counts as inactive or inconclusive. Potency is the fitted concentration of half-maximal effect.

SMILES | HepG2 viability | DT40 TDP1 no CPT | TGFb inhibitor | DT40 TDP1 CPT | S2 tox | ATXN2 expr inh
Cc1noc(C)c1S(=O)(=O)N(C)C[C@H]1Oc2ccc(NC(=O)NC3CCCCC3)cc2C(=O)N([C@H](C)CO)C[C@@H]1C | -1.9% | -4.4% | 1.3% | ? | i | 1.5%
COc1cccc(-c2cn(C[C@H]3CC[C@@H]([C@@H]4CC[C@H](Cn5cc(-c6cccc(OC)c6)nn5)O4)O3)nn2)c1 | -10.3% | 16.4µM* | -1.3% | ? | ? | -9.3%
Cc1ccc(CNCc2cc3c(C(C)(C)C)nn(-c4ccccc4)c3[nH]c2=O)cc1 | -37.1% | 25.1µM* | -28.5% | ? | ? | ?
CCN1CCN(c2ccc(S(=O)(=O)N3CCOCC3)cc2NC(=O)c2ccccc2SC)CC1 | -7.9% | -14.7% | -0.1% | -26.8% | i | 5.0%
Cc1ccc(NC(=O)CSc2nc3n[nH]c(C)c3c(=N)n2-c2cccc(C)c2)cc1 | -12.8% | 3.26µM* | 0.0% | 5.8µM* | / | /
COc1ccc(CCNC(=O)C2CCN(c3nc4ccccc4nc3C(F)(F)F)CC2)cc1OC | -9.5% | 18.4µM* | -30.5% | 23.1µM* | i | 6.0%
COc1ccc(CN(C)CC(=O)Nc2cccc(S(=O)(=O)N3CCCC3)c2)cc1F | -16.0% | 18.4µM* | -11.9% | ? | i | /
CCCc1nc2ccccc2c(=O)n1/N=C/c1c(C)[nH]n(-c2ccc(C)cc2)c1=O | -89.3% | 11.6µM* | ? | 20.6µM* | i | ?
Cc1ccc(NC(=O)c2ccco2)c(NC(=O)C2CCCO2)c1 (centres undefined) | 11.9% | 0.3% | 3.1% | -13.0% | i | 6.5%
CC1(c2nnc(-c3cccc(Cl)c3)o2)CC(c2ccccc2F)=NO1 (centres undefined) | -3.9% | -26.5% | ? | ? | i | 9.6%
CC(C)C(NC(=O)c1c(F)cccc1F)C(=O)N1CCN(c2ncccn2)CC1 (centres undefined) | -1.1% | -19.5% | 6.7% | -2.1% | ? | /
CC(=O)c1cccc(NC(=O)c2oc3c(c2C)-c2nn(Cc4ccc(Cl)cc4)cc2CC3)c1 | -32.3% | 25.9µM* | -10.8% | ? | / | /
COc1cc(OC)c(OC)cc1CCC(C)NCCC(c1ccccc1)c1ccccc1 (centres undefined) | 11.2µM* | 5.8µM* | 14.1µM* | 6.51µM* | 15.8µM* | /
CN(C)CCCOC1(Cc2ccccc2)CCCCCC1 | / | / | / | / | i | -8.4%
Cc1ccc(CNC(=O)NC23CC4CC(CC(C4)C2)C3)cc1 | -11.3% | ? | -1.8% | 23.1µM* | i | 10.2%
Cc1ccc2nc(-c3ccc4c(c3)OCCO4)cn2c1 | -44.9% | 1.64µM* | -17.4% | 1.3µM* | i | ?
COc1ccc(-c2coc3c(C(=O)NCc4cccc(Cl)c4)cccc23)c(C)c1 | -22.2% | 14.6µM* | -26.3% | 14.6µM* | i | -21.1%
COc1ccc2nc(N(Cc3cccnc3)C(=O)Cc3ccccc3)sc2c1 | -18.7% | -7.0% | -35.7% | -13.4% | / | /
O=C(O)/C=C/C(=O)Nc1ccccc1-c1ccccc1NC(=O)/C=C/C(=O)O | -1.7% | -13.0% | -2.3% | 0.5% | i | -18.9%
CN(Cc1ccccc1)N=Nc1nc[nH]c1C(N)=O | 0.2% | -9.2% | 3.6% | ? | i | 9.0%
COc1cccc(NC(=O)C(Sc2nnc(-c3ccncc3)n2-c2ccc(Cl)cc2)c2ccccc2)c1 (centres undefined) | -7.5% | 20.6µM* | ? | 16.4µM* | i | -19.5%
O=S1(=O)CCOC[C@H](CC2CCCCC2)N1Cc1ccccc1 | -2.3% | ? | ? | ? | i | -0.1%
O=C(CSc1nnc(CNC(=O)c2ccc(F)cc2)o1)Nc1ccc2c(c1)OCCO2 | 20.7% | -15.7% | 9.5% | -3.2% | i | 4.2%
